Measurements as given in PubChem BioAssay AID1645849 (National Center for Advancing Translational Sciences (NCATS), 2021).
Inconclusive results are not listed. Where a call stands in place of a potency, no number is given. Activity calls are given as the source filed them. Calls follow the shape of the dose curve; as a rule, active = well fitted inhibition curve with a large enough effect in the repeat runs; inconclusive = weak or mixed curves; inactive = no such curve, though single readings can be large or run the other way.

Assay: Comparison of Janus kinase inhibitors to block the type I interferon pathway in human skeletal muscle cells: JAK inhibition assay
Text: Assay Submitter: Travis B. Kinder Ph.D.
National Center for Advancing Translational Sciences (NCATS)
The family of Janus kinases (JAK1, JAK2, JAK3, TYK2) mediate signal transduction from cytokine receptors through phosphorylation and activation of intracellular signaling pathways and transcription factors. Small molecule antagonists of JAKs (jakinibs) have been developed with varying selectivity for the use in malignancies and immune regulation. […] We have assayed a library of 48 jakinibs for their ability to inhibit the JAK1/TYK2-dependent type I interferon (IFN) - major histocompatibility complex (MHC) class I pathway in human skeletal muscle cells genome-engineered to fuse a pro-luminescent HiBiT peptide to endogenous MHC class I.
The assay utilized CRISPR/Cas9 genome-engineered immortalized human myoblasts, C25cl48, where a pro-luminescent reporter HiBit was fused to the C-terminus of endogenous MHC class I allele HLA-B*08:01 (HLA-B HiBit myoblasts) (Kinder et al., 2020). […] After 24 hrs of treatment, cells were assayed by Nano-Glo HiBiT Lytic Detection System (Promega) and luminescence measured by a ViewLux 1430 Ultra HTS (Perkin Elmer). […]
7; Detector; 5 sec; Measure luminescence with ViewLux 1430 Ultra HTS (Perkin Elmer). […]

With `CC(C)(O)/C=C\C(=O)[C@](C)(O)[C@H]1[C@H](O)C[C@]2(C)[C@@H]3CC=C4[C@@H](C=C(O)C(=O)C4(C)C)[C@]3(C)C(=O)C[C@@]12C` the Potency was 5.65 µM (active).
With `CC1CCCCCC(=O)c2c(O)cc(O)cc2CC(=O)O1` (configuration not stated) the Potency was “inactive”.
